# Bioassay records from PubChem.
# Only some compounds are listed: those with a hit (about 1.4% of all), similar ones and a draw of the others.
# TSHR antagonist: blocks TSH signaling through the human TSH receptor; P16473; TSHR-expressing cells, TSH-stimulated cAMP HTRF, 2 h; active compounds read low; activity change, negative = inhibition, % at 11.5 µM; 330,000 compounds, 0.2% hits; AID 504810;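 active = activity change below a set negative limit, meaning inhibition stronger than a set level, cut at about -70% in these data; inconclusive = activity change between two set negative limits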; note: % is set by controls: 0 for no effect and ±100 for the full control effect
# Target sequence (P16473 whole entry, looked up): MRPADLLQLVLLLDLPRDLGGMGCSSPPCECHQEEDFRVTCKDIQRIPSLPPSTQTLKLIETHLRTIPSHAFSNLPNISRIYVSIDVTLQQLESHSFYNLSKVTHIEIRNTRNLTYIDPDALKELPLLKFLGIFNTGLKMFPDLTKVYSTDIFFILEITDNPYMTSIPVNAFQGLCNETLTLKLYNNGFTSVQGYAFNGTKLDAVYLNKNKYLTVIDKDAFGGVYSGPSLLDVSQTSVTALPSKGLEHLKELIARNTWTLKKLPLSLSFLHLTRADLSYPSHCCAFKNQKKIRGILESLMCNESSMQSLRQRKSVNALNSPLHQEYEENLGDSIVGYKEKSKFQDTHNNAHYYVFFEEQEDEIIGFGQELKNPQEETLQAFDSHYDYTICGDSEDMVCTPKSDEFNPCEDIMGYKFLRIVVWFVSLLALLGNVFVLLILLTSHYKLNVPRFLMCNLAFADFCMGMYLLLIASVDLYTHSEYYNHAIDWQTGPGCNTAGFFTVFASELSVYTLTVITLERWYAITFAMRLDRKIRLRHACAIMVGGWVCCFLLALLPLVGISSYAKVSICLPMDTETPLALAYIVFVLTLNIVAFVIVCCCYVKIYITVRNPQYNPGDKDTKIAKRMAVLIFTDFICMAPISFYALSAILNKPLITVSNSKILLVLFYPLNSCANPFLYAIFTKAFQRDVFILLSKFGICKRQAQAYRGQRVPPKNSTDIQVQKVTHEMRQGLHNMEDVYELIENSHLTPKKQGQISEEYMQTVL
#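 Freshly harvested TSHR cells receive pin-tooled compound, then EC80 TSH at 4nM final. After 2 hours at 37 deg C, antibody in lysis buffer and cAMP-d2 are added; 30 minutes at ambient temperature precede the HTRF read.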
# GLS inh: glutaminase GLS (human) inhibition. O94925. GLS enzymatic activity, qHTS titration. Potency, µM (series often up to 45.5 µM), for the others: at the top dose activity change, negative = inhibition, hits mostly inhibitors. 410,000 compounds, 0.21% hits; note: potency is the fitted concentration of half-maximal effect; % is set by controls: 0 for no effect and ±100 for the full control effect
#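 Two-point fluorescence kinetic (t0, 30 min RT) for hKGA; glutamate detected via glutamate oxidase–HRP–Amplex Red. Substrate: 1 mM L-glutamine solution; buffer 45 mM KH2PO4, pH 8.2.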
# N370S GC mod: inhibitors or activators of N370S glucocerebrosidase for Gaucher disease. P04062. N370S GC spleen homogenate, 4MU-glucoside fluorescence. Potency, µM (top dose mostly 59.4 µM), for the others: top-dose activity change, negative = inhibition, hits mostly inhibitors. 330,000 compounds, 0.092% hits. AID 2101;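 note: potency is the fitted concentration of half-maximal effect; 0% = full enzyme activity and -100% = no enzyme basal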
# p53 reactivator: re-activators of mutant p53; 320,000 compounds, 0.063% hits; AID 504706; Potency, µM (highest dose often 92.2 µM), without a hit: at the top dose activity change, positive = activation, actives largely listed as activators; H1299 p53-A138V BP100-luciferase reporter, luminescence, 24 h; note: potency is the fitted concentration of half-maximal effect; % of control where 0% means no effect; nearly all actives have a fitted effect of over 45% in size
#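 p53-null H1299 cells stably carrying temperature-sensitive p53-A138V and a BP100-luciferase reporter were pinned with compounds (4-point, 1:5 series) and held 24 hrs at 37 deg C. Luminescence was read 10 min after detection reagent.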
# BRCA1 expr up: activators of BRCA1 expression | MCF7-BRCA1-FFLuc reporter, luminescence, 48 h; response scale: scaled: vehicle 0%, 10 µM genistein 100% | Potency, µM (series often up to 46.1 µM), for the others: at the top dose activation, usual class: activators | 380,000 compounds, 1.1% hits; note: potency is the fitted concentration of half-maximal effect; nearly all actives have a fitted effect of over 80% in size
#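 Quantitative HTS in MCF7 cells stably reporting BRCA1 expression via firefly luciferase. Compound treatment lasts 48 h at 37 °C in phenol-red free MEM. Activation is expressed relative to genistein at 10 microM and DMSO.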
# TCR activator: T cell receptor activation. primary human leukocytes, anti-CD3, IL-2 HTRF, 48 h. Potency, µM (titrated, usually from 9.22 µM), for inactives: at the top dose activation of IL-2 secretion, hits mostly activators. 330,000 tested, under 10 active; note: % of control where 0% means no effect
#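 IL-2 produced over 48 hr by a-CD3 bead-stimulated primary human leukocytes exposed to compounds was detected with a homogeneous time-resolved FRET immunoassay, 665nm acceptor signal after 320nm excitation.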
# Starred values were filed as active, the others as inactive; u = inconclusive; x = no result shown; ! = not active in a repeat; [ ] = remark or other dose. Unless noted, calls come from the whole dose curve; as a rule, active = well fitted curve in the direction sought with a large enough effect; inconclusive = small, poorly fitted or top-dose-only effect, or another doubt; inactive = no such curve, though single readings can be large; an effect the other way counts as inactive or inconclusive.
SMILES,TSHR antagonist,GLS inh,N370S GC mod,p53 reactivator,BRCA1 expr up,TCR activator
COc1ccc(/C=C/C2=CCN(C)CC2)cc1,-5,18%,0%,-1%,u,-8%
COc1ccc2nc(NC3=NCCN3)sc2c1,-2,14%,4%,u,1.3µM*,0%[46.1 µM]
CN1CC=C(/C=C/c2ccc(-c3ccccc3)cc2)CC1,-2,-3%,u,0%,8.9µM*,4%
Cc1cc(/C=C2\C(=O)NC(=O)N(Cc3ccccc3)C2=O)c(C)n1-c1ccc(Cl)c(C(=O)O)c1,2,10µM*,-10%,0%,3%,1%[46.1 µM]
Cc1ccccc1-[n+]1c(-c2ccccc2)cc(-c2ccccc2)cc1-c1ccccc1,-75*,17%,-7%,-9%,-54%,11%
CC(C)Oc1cccc(NC(=O)c2ccccc2C(F)(F)F)c1,x,-8%[99.4 µM],x,x,x,x
O=[N+]([O-])c1ccc(N(CCO)CCO)c2c1no[n+]2[O-],x,5%,x,x,-81%,x
COc1cc(C(C)=O)ccc1OCc1cc(C(=O)N(C)CCC2CCCCO2)no1 (stereo not given),-5,-2%,-1%,u,3.5µM*,9%
COC12c3ccccc3-c3ccccc3C1C(C(=O)O)C2C(=O)O (stereo not given),x,18µM*,x,x,0%,x
CC(=O)Oc1c2c(c(CC=C(C)C)c3c1C(=O)C1=CC4CC5C(C)(C)OC(C/C=C(\C)C(=O)O)(C4=O)[C@]15O3)OC(C)(CCC=C(C)C)C=C2 (stereo not given in full),x,x,-2%,x,x,x
O=C(Oc1ccc(Cl)c2ccccc12)N1CCCCC1,-6,3%,x,24%,u,-10%
COc1cc(CC(C)N)cc2c1OCO2 (stereo not given),x,2%[99.4 µM],x,x,x,x
O=c1c2ccccc2nc(N2CCCC2)n1-c1ccccc1,-11,-12%,19%,-1%,3%,8%
CNc1cc(Cl)c2nonc2c1[N+](=O)[O-],-89*,0%,-8%,-12%,-97%,-2%
CN1C(=O)C(=Cc2ccc(Sc3ccccc3)o2)C(=O)N(C)C1=S,x,-12%,x,x,-4%,-1%
CC(=O)Nc1ccc(OC(=O)N2CCN(/[N+]([O-])=N/Oc3ccc([N+](=O)[O-])cc3[N+](=O)[O-])CC2)cc1,x,x,x,x,-45%,x
O=c1c2ccccc2[se]n1-c1ccccc1,-13,6.3µM*,22µM*!,1%,-5%,0%
C[C@]12CC[C@@H]3c4cc(O)c(O)cc4CC[C@H]3[C@@H]1CC[C@@H]2O,-8,8.9µM*,-9%,x,0%,2%
Nc1nc(/C(=C/CC(=O)O)C(=O)NC2C(=O)N3C(C(=O)O)=CCSC23)cs1 (stereo not given),x,25µM*,-6%,x,x,x
CN1C(=O)C(=Cc2ccc(Sc3ccccc3)o2)C(=O)N(C)C1=O,-5,4.5µM*,8%,11%,-12%,0%
S=c1[nH]nc(-c2ccccc2)n1C1C=CCCC1 (stereo not given),-71*,u,2%,6%,-28%,-5%
CC(=O)O[C@H]1[C@H]2O[C@]23[C@@H]2CC[C@]4(O)C[C@@H](O)CC[C@]4(C)C2CC[C@]3(C)[C@H]1c1ccc(=O)oc1 (stereo not given in full),-79*,u,x,-6%,-65%,3%
C[C@H]1[C@@H]2Cc3ccc(O)cc3[C@]1(C)CCN2C,x,54%[231 µM],x,x,x,x
Cc1ccc(N2Cc3ccccc3C2=N)cc1[N+](=O)[O-],-2,-1%,-11%,-1%,-16%,3%
O=C(CN1CCCC1)Nc1ccc(NC(=O)Nc2ccccc2)cc1,-4,14%,12%,u,2.8µM*,0%
SMILES,TSHR antagonist,GLS inh,N370S GC mod,p53 reactivator,BRCA1 expr up,TCR activator
Fc1ccccc1CSc1ncnc2c1ncn2C1CCCO1 (stereo not given),x,4%,x,x,3.5µM*,-5%
[CH3][Hg][Cl],x,x,-4%,x,x,x
O=C(O)C1C2c3ccccc3C(=O)C1(C(=O)O)c1ccccc12 (stereo not given),x,-4%,x,x,-12%,-1%
COc1cc(CC(C)N)c(OC)cc1Br (stereo not given),x,4%,x,x,x,x
O=C(NCCCN1CC1)Nc1cccc2ccccc12,x,11%,x,x,-40%,-2%
CN[C@H]1C[C@@H](N)[C@H](O)[C@@H](O[C@@H]2O[C@H](CO)[C@H](O)[C@@H]3O[C@]4(O[C@@H]23)O[C@H]([C@@H](N)CO)[C@H](O)[C@@H](O)[C@H]4O)[C@@H]1O,x,1%,x,x,x,x
O=C(CSc1ccccn1)Nc1cccc2ccccc12,-116*,-2%,u,-1%,-27%,5%
C#C[C@]1(OC(=O)CCCCCC)CC[C@H]2C3CCC4=CC(=O)CC[C@@H]4[C@H]3CC[C@@]21C (stereo not given in full),x,-2%,x,x,x,x
COc1ccc2c(c1)c(CCN1CCOCC1)c(C)n2C(=O)c1cccc(Cl)c1Cl,-8,x,13µM*,x,x,x
[Hg+][c]1ccccc1,x,13µM*,x,x,-44%,x
ClC(Cl)C(Cl)Cl,x,x,1%,x,x,x
O=C(N/N=C/c1c(O)n(C2CC2)c(=S)[nH]c1=O)c1ccccc1O,-10,u,-29%,6.3µM*,15%,1%[46.1 µM]
CC(=O)[O-].CC(=O)[O-].O.O.O.[Pb+2],x,x,9%,x,x,x
Cc1cc(/C=C2\C(=O)NC(=O)N(c3cccc(F)c3)C2=O)c(C)n1-c1ccc(C(=O)O)c(Cl)c1,4,u,1%,x,11%,x
Oc1ccccc1-[n+]1c(-c2ccccc2)cc(-c2ccccc2)cc1-c1ccccc1,-1,-5%,-6%,-6%,-38%,-9%
O=C1C=CC(=O)C(Cl)=C1,x,x,13%,x,x,x
Oc1ccc2c3c1OC1C(O)C=CC4[C@@H](C2)NCC[C@]314 (stereo not given in full),x,65%[99.4 µM],x,x,x,x
